Experimental findings from the supplement of paper PMC5919970 are described below.

The experiment concerns TYKNU. Description: fractional viability relative to vehicle; TYKNU is a high-grade serous ovarian cancer line; higher = less growth inhibition. To be noted: 72 h. In a few lines: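 Drug treatment lasted 72 h, with cells grown at 37 °C in 5% CO2 in RPMI 1640 supplemented with 10% FBS. Beforehand, TYKNU control cells or their lentiCRISPRv2 knockout derivatives had been seeded at 500 cells per well into drug-stamped 384-well plates carrying a ~2100-compound library at 2 or 10 μM, in duplicate. Viability came from Cell Titer Glo luminescence, with averaged duplicate treatment wells normalised to duplicate control wells in the same plate position.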

[1] abbreviates: 2uM, genotype: DNM1L knockout (sgDNM1L #1).
Where [2] appears, read: 2uM, genotype: sgCTRLA1 (non-targeting control).
[3] abbreviates: 10uM, genotype: DNM1L knockout (sgDNM1L #1).
The mark [4] stands for this setting: 10uM, genotype: sgCTRLA1 (non-targeting control).

Counter-ions that a name gives are not always drawn. In all, about 2,000 compounds were measured (“fractional viability relative to vehicle”: median about 0.91, lowest 2% from about 0.045 on). The sample as a whole holds a higher share of the lowest values than the screen did.

The compound `O=C(c1ccc(F)c(F)c1Nc1ccc(I)cc1F)N1CC(O)([C@@H]2CCCCN2)C1` [Cobimetinib (GDC-0973, RG7420)] showed a fractional viability under setting [1] of 0.814, a fractional viability under setting [2] of 1.03, a fractional viability under setting [3] of 0.942 and a fractional viability under setting [4] of 0.846.

Consider `Nc1ccc2ncnc(NCCc3ccc(Oc4ccccc4)cc3)c2c1`, for which the fractional viability by setting is: under setting [1], 0.604; under setting [2], 0.444; under setting [3], 0.596; under setting [4], 0.43.

As to `COc1cc(/C=C/C(=O)N2CCC=CC2=O)cc(OC)c1OC` [Piperlongumine], the fractional viability under setting [1] is 0.302, the fractional viability under setting [2] turned out to be 0.319, the fractional viability under setting [3] is 0.0446 and the fractional viability under setting [4] came out at 0.0292.

With `COc1ccc(/C=C\c2cc(OC)c(OC)c(OC)c2)cc1O` [Combretastatin A4], the fractional viability was 0.11 under setting [1], 0.122 under setting [2], 0.111 under setting [3] and 0.073 under setting [4].

`COc1cc(/C=C/C(=O)N2CCN(CC(=O)N3CCCC3)CC2)cc(OC)c1OC` [Cinepazide maleate] came in with a fractional viability under setting [1] of 1.08, a fractional viability under setting [2] of 0.973, a fractional viability under setting [3] of 1.1 and a fractional viability under setting [4] of 1.02.

With `COc1ccc2cc(OCC3(C(=O)O)CN(C(=O)c4ccc(F)cc4)C3)ccc2c1`, the fractional viability reads like this: under setting [1], 0.822; under setting [2], 1.12; under setting [3], 0.788; under setting [4], 1.11.

As for `COCCOc1ccc2c(c1)ncn2-c1ccc2cccc(N3CCC(N)CC3)c2n1`, the fractional viability by setting is: under setting [1], 0.892; under setting [2], 0.893; under setting [3], 0.13; under setting [4], 0.139.

With `Cc1cc(C)c(CNC(=O)c2cc(-c3ccc(N4CCN(C)CC4)nc3)cc3c2c(C)cn3C(C)C)c(=O)[nH]1`, the fractional viability was 0.782 under setting [1], 1.03 under setting [2], 0.669 under setting [3] and 0.609 under setting [4].

As for `O=C(NC1CC1)c1cc(-c2cccs2)on1` [Isoxazole 9 (ISX-9)], the fractional viability is, setting by setting: under setting [1], 0.927; under setting [2], 0.844; under setting [3], 0.795; under setting [4], 0.662.

On to `CC(CNC(=O)c1cccnc1)NC(=O)c1cccnc1` (stereo not drawn) [Nicaraven], for which the fractional viability by setting is: under setting [1], 0.754; under setting [2], 1.07; under setting [3], 0.726; under setting [4], 0.99.

As to `CCCS(=O)(=O)Nc1ccc(F)c(C(=O)c2c[nH]c3ncc(-c4ccc(Cl)cc4)cc23)c1F` [Vemurafenib (PLX4032, RG7204)], the fractional viability by setting is: under setting [1], 1.05; under setting [2], 1.26; under setting [3], 0.823; under setting [4], 0.974.

For the compound `COc1ncc(-c2ccc3nccc(-c4ccnnc4)c3c2)cc1NS(=O)(=O)c1ccc(F)cc1F`, the fractional viability was 0.446 under setting [1], 0.184 under setting [2], 0.0665 under setting [3] and 0.0352 under setting [4].

Turning to `COC(=O)N[C@H](C(=O)N1CCC[C@H]1c1ncc(-c2ccc(-c3ccc(-c4cnc([C@@H]5CCCN5C(=O)[C@@H](NC(=O)OC)C(C)C)[nH]4)cc3)cc2)[nH]1)C(C)C`, the fractional viability by setting is: under setting [1], 1.04; under setting [2], 1; under setting [3], 0.511; under setting [4], 0.654.

Regarding `CS(=O)(=O)CCNCc1ccc(-c2ccc3ncnc(Nc4ccc(OCc5cccc(F)c5)c(Cl)c4)c3c2)o1`, the fractional viability is, setting by setting: under setting [1], 1.08; under setting [2], 1.02; under setting [3], 0.179; under setting [4], 0.303.

Regarding `C=CC(=O)Nc1ccc2ncnc(Nc3cccc(Br)c3)c2c1`, the fractional viability is, setting by setting: under setting [1], 0.927; under setting [2], 0.921; under setting [3], 0.248; under setting [4], 0.317.

On to `C=CC(=O)Nc1ccc2ncnc(Nc3ccc(OCc4cccc(F)c4)c(Cl)c3)c2c1`, for which the fractional viability reads like this: under setting [1], 0.704; under setting [2], 0.853; under setting [3], 0.044; under setting [4], 0.0416.

Turning to `COCC(=O)NC/C=C/c1ccc2ncnc(Nc3ccc(Oc4ccc(C)nc4)c(C)c3)c2c1`, the fractional viability under setting [1] was 1.07, the fractional viability under setting [2] came out at 1.08, the fractional viability under setting [3] turned out to be 0.886 and the fractional viability under setting [4] was 1.06.

Consider `Cc1c(Cn2c(C)nc3c(C(=O)O)cc(N4CCOCC4)cc32)cccc1C(F)(F)F`, for which the fractional viability by setting is: under setting [1], 0.754; under setting [2], 0.989; under setting [3], 0.83; under setting [4], 0.849.

Compound `CC[C@@H]([C@H](C)O)n1ncn(-c2ccc(N3CCN(c4ccc(OC[C@@H]5CO[C@@](Cn6cncn6)(c6ccc(F)cc6F)C5)cc4)CC3)cc2)c1=O` [Posaconazole] had a fractional viability under setting [1] of 0.919, a fractional viability under setting [2] of 1.13, a fractional viability under setting [3] of 0.868 and a fractional viability under setting [4] of 1.05.

For `C=CC(=O)Nc1cccc(Oc2nc(Nc3ccc(N4CCN(C)CC4)cc3)ncc2Cl)c1`, the fractional viability by setting is: under setting [1], 0.338; under setting [2], 0.355; under setting [3], 0.157; under setting [4], 0.146.

Consider `C=CC(=O)Nc1ccc(CN2C(=O)N(c3cc(OC)cc(OC)c3)Cc3cnc(Nc4ccc(N5CCN(C)CC5)cc4)nc32)cc1`, for which the fractional viability is 0.926 under setting [1], 0.803 under setting [2], 0.0593 under setting [3] and 0.0423 under setting [4].

For the compound `C=CC(=O)Nc1cccc(Oc2nc(Nc3ccc(N4CCN(C)CC4)cc3OC)ncc2Cl)c1`, the fractional viability runs as follows: under setting [1], 0.754; under setting [2], 0.963; under setting [3], 0.345; under setting [4], 0.492.

In the case of `CCC(=O)Nc1cccc(Oc2nc(Nc3ccc(N4CCN(C)CC4)cc3OC)ncc2Cl)c1`, the fractional viability under setting [1] came out at 0.867, the fractional viability under setting [2] worked out at 0.981, the fractional viability under setting [3] was 0.303 and the fractional viability under setting [4] was determined as 0.347.

For `C=CC(=O)Nc1cccc(Sc2nc(Nc3ccc(N4CCN(C)CC4)cc3)ncc2Cl)c1`, the fractional viability under setting [1] came out at 0.965, the fractional viability under setting [2] was found to be 0.898, the fractional viability under setting [3] was 0.0379 and the fractional viability under setting [4] is 0.0337.

As for `C=CC(=O)Nc1cccc(Nc2nc(Nc3ccc(N4CCN(C(C)=O)CC4)cc3OC)ncc2C(F)(F)F)c1`, the fractional viability came out at 0.528 under setting [1], 0.856 under setting [2], 0.24 under setting [3] and 0.235 under setting [4].

For `C[C@@H](Nc1cc(F)cc(F)c1)c1cc(C(=O)N(C)C)cc2c(=O)cc(N3CCOCC3)oc12`, the fractional viability by setting is: under setting [1], 0.647; under setting [2], 0.847; under setting [3], 0.701; under setting [4], 0.566.

In turn, `CN(C)C/C=C/C(=O)Nc1cc2c(Nc3ccc(F)c(Cl)c3)ncnc2cc1O[C@H]1CCOC1` [Afatinib (BIBW2992) Dimaleate] came in with a fractional viability under setting [1] of 0.77, a fractional viability under setting [2] of 0.984, a fractional viability under setting [3] of 0.77 and a fractional viability under setting [4] of 0.767.

For `CN(C)C/C=C/C(=O)Nc1cc2c(Nc3ccc(F)c(Cl)c3)ncnc2cc1O[C@H]1CCOC1` [Afatinib (BIBW2992)], the fractional viability stood at 0.578 under setting [1], 0.809 under setting [2], 0.0953 under setting [3] and 0.0868 under setting [4].

In the case of `O=S(=O)(N=Cc1c(O)ccc2ccccc12)c1cccs1`, the fractional viability stood at 0.71 under setting [1], 0.953 under setting [2], 0.696 under setting [3] and 0.77 under setting [4].

As for `NC(=O)c1noc([C@H](CCCC2CCCCC2)CC(=O)NO)n1`, the fractional viability is, setting by setting: under setting [1], 0.928; under setting [2], 1.03; under setting [3], 0.623; under setting [4], 0.827.

With `CNS(=O)(=O)Nc1nccc(Cc2c(C)c3ccc(Oc4ncccn4)cc3oc2=O)c1F`, the fractional viability was determined as 0.326 under setting [1], 0.304 under setting [2], 0.239 under setting [3] and 0.199 under setting [4].

On to `Cc1cc2c(F)c(Oc3ncnn4cc(OC[C@@H](C)O)c(C)c34)ccc2[nH]1`, for which the fractional viability is, setting by setting: under setting [1], 0.804; under setting [2], 0.956; under setting [3], 0.487; under setting [4], 0.469.

On to `COc1cc2ncnc(Nc3ccc(F)c(Cl)c3)c2cc1OCCCN1CCOCC1` [Gefitinib (ZD1839)], for which the fractional viability was 1 under setting [1], 1.11 under setting [2], 0.492 under setting [3] and 0.555 under setting [4].

With `COc1cc2c(Oc3ccc4[nH]c(C)cc4c3F)ncnc2cc1OCCCN1CCCC1` [Cediranib (AZD2171)], the fractional viability was found to be 0.99 under setting [1], 0.847 under setting [2], 0.0461 under setting [3] and 0.0421 under setting [4].

On to `Cc1ncc(CCCN(C)C)cc1Nc1ncc2c(n1)-c1ccc(C(F)(F)F)cc1NC(=S)C2`, for which the fractional viability under setting [1] is 0.211, the fractional viability under setting [2] amounted to 0.231, the fractional viability under setting [3] is 0.259 and the fractional viability under setting [4] was determined as 0.251.

`CC(C)(C)C[C@@H]1N[C@@H](C(=O)N[C@H]2CC[C@H](O)CC2)[C@H](c2cccc(Cl)c2F)[C@]12C(=O)Nc1cc(Cl)ccc12`: the fractional viability came out at 0.274 under setting [1], 0.277 under setting [2], 0.259 under setting [3] and 0.225 under setting [4].

For the compound `CCN(CC)CCN(Cc1ccc(-c2ccc(C(F)(F)F)cc2)cc1)C(=O)Cn1c(SCc2ccc(F)cc2)nc(=O)c2c1CCC2`, the fractional viability came to 0.329 under setting [1], 0.569 under setting [2], 0.0156 under setting [3] and 0.00842 under setting [4].
